One assay deals with IDI2. The experiment in a line: pooled miR-30 sensor sort-seq; sequence = guide strand. Conditions: shRNA.
For TTTCTCAATGTTTTCGTTCAGA, the sensor-assay potency score (higher = more potent) was -0.492.

TAACCTTATCATTCTCATCCAC: the sensor-assay potency score (higher = more potent) is -0.207.

Consider TTGTGAAGCTCCACAAACGGGG, for which the sensor-assay potency score (higher = more potent) was -0.921.

In the case of TAGTGATTTATACATGATGGGC, the sensor-assay potency score (higher = more potent) is -1.3.

Consider TAGGATGCAAGATTGAATGTGT, for which the sensor-assay potency score (higher = more potent) came out at 0.9.

As for TTTTCTTCCAGTTCTGCTGGGT, the sensor-assay potency score (higher = more potent) was 0.298.

In turn, TAAACGTCGAGTCACTTGGCTG registered a sensor-assay potency score (higher = more potent) of -1.26.

With ATTCTCATCCACAACAATCAGC, the sensor-assay potency score (higher = more potent) is -0.745.

For the sequence TTGTCATGAACACAATGTCCTC, the sensor-assay potency score (higher = more potent) is -1.35.

The sequence TTTCGTTTCACTGGGATCCGGG came in with a sensor-assay potency score (higher = more potent) of -0.0224.

Sequence TTTCGTGTCCGACCTCTGCTGT displayed a sensor-assay potency score (higher = more potent) of -0.749.

TTATTTGTAAGCATATTACTGA showed a sensor-assay potency score (higher = more potent) of 0.0641.

In the next assay the target is IER5. The description is as above. Conditions: shRNA.
TTATGCAGCTTGATGCCGCCGC showed a sensor-assay potency score (higher = more potent) of -0.467.

In turn, TTTCCTAGAGTAATCACAGGAT had a sensor-assay potency score (higher = more potent) of 0.282.

As to TTCATGTCTCTCAGCACCGGCT, the sensor-assay potency score (higher = more potent) is -0.831.

For TTCCAAGCTTGAACTCTTCTGT, the sensor-assay potency score (higher = more potent) was determined as 0.444.

As to TATCGCAGCAGATCTGCCCGGG, the sensor-assay potency score (higher = more potent) was -0.199.

For the sequence TACAAAAATCAATACAACGAAG, the sensor-assay potency score (higher = more potent) is -1.23.

Sequence ATAAGGTCTTTCCACTTCGGGC displayed a sensor-assay potency score (higher = more potent) of -1.59.

In turn, TTGTAGATCTTGCCCAGAGAGA had a sensor-assay potency score (higher = more potent) of -1.34.

TTCTTATGCAGCTTGATGCCGC showed a sensor-assay potency score (higher = more potent) of -0.805.

Sequence TTATCGCAGCAGATCTGCCCGG displayed a sensor-assay potency score (higher = more potent) of -0.618.

TAAAAATATATCTTTTCTCTAT showed a sensor-assay potency score (higher = more potent) of -0.862.
Further: reference of the scale not given here.
